Data published in the supplement of paper PMC3334620.
Whole data set: some 33,000 sequences, median “E-score (-0.5 to 0.5)” near -0.054, cut for the highest 2% near 0.35. What follows is part of a selection rich in the highest values, with near analogues and random picks from the rest.

Target: T1, Stb5 (UniProt P38699)
T1 sequence: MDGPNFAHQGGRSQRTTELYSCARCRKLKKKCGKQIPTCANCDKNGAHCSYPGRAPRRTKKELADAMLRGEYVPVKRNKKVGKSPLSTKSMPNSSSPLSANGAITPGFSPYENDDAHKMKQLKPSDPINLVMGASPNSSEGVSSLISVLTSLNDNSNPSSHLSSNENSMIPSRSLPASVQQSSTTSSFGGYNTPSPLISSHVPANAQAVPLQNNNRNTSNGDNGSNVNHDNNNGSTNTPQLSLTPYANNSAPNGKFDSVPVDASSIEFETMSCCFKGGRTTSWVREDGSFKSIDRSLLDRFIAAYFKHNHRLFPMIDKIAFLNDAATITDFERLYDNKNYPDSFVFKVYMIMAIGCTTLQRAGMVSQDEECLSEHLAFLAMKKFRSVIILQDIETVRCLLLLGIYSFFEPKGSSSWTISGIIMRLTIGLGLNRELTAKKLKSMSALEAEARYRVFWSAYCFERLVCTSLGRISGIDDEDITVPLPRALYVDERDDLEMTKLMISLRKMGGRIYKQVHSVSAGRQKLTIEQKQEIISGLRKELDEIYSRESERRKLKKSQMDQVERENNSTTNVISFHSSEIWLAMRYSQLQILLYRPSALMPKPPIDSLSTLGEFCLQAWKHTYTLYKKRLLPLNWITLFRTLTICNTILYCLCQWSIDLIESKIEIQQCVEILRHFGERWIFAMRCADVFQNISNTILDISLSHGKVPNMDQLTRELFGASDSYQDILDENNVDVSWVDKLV
Assay: PBM E-score (8-mer binding enrichment) (E-score (-0.5 to 0.5)); higher = stronger / more preferred TF binding
Settings: protein concentration: 200 nM; construct: GST-full length
Method: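 Universal 'all 10-mer' protein binding microarrays (Agilent AMADID 015681) probed with GST-tagged S. cerevisiae TFs (full-length or DBD) made by in vitro transcription/translation (PURExpress), about 100-200 nM. Bound TF was detected with fluorescent anti-GST. Each ungapped 8-mer (which stands for itself and its reverse complement) is scored by the PBM enrichment score (E-score), a modified Wilcoxon-Mann-Whitney statistic from -0.5 to +0.5, computed with the Universal PBM Analysis Suite. Scale: above 0.35 generally sequence-specific binding.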

Sequence | PBM E-score
ATACCGCA | 0.325
CCAGGCCA | -0.312
ACGGGGAG | 0.202
CGGCAATA | 0.454
CGGTAATC | 0.25
CCTATGCA | -0.158
ACCCTGTG | -0.19
TACTTTGA | -0.207
GTGCGGTA | 0.367
ATGGCGAG | -0.242
AACCCGTC | 0.183
ATGTCCGG | 0.415
GAAAGGCA | 0.126
AGCGGACT | 0.39
CCCTGTAA | -0.0001
AACTCCCT | -0.0261
ATCGCCGA | 0.387
ATCTCCGC | 0.406
AAACCGTG | -0.0899
CTAAGCCC | 0.324
ACGGGGTA | 0.248
GCCCTTAC | -0.0337
AACACATA | -0.222
AAGCTCCG | 0.429
GGGGTTAA | 0.404

Sequence | PBM E-score
CCCGCACG | 0.325
GGAGTTAA | 0.398
ATAAGGCG | -0.00531
CTCATCGC | -0.0444
CCACCGCC | 0.282
ACGGTGTA | 0.348
ATTCCCGA | 0.379
AACGTCCA | -0.0958
AAAGACCA | -0.216
ATCGCAAC | -0.0557
CTAATCCA | -0.106
ACAGCCCC | -0.0495
CCCGCGGA | 0.322
AGCGACTG | -0.328
GGTCCGAC | 0.411
CCCGAGAG | 0.0886
CCCGCCCC | 0.361
CGGCCATC | 0.157
ACACCCGG | 0.234
ATTGTCCA | -0.191
ATTCACAC | -0.136
AATTACCC | 0.0888
ATTGCCGC | 0.351
CACCGGCA | 0.377
CTTACCGA | 0.0867

Sequence | PBM E-score
GGGAATAA | 0.373
CCTGACTC | -0.153
TGCCGACA | 0.298
CGCATCAA | 0.126
ATAAGGGG | -0.0458
ACAGCACC | 0.202
ACCGACGA | 0.354
CGCGGTTA | 0.37
GAACCGAC | 0.225
ATACTCCA | -0.199
AGTACCCA | -0.101
CCGCCGAG | 0.28
ATAAGCCC | 0.406
CACGCCCG | 0.0876
AACCGCTG | 0.0244
AGCTACAG | -0.215
CCCATGGG | -0.194
CCCATGCC | 0.0152
AAGATCGC | -0.0115
ACGGTGAG | 0.141
GTCCACGA | -0.134
AGACCGAA | 0.236
AGAGTTAC | -0.241
CCGACCGG | 0.382
AAGACCTC | -0.0749

Sequence | PBM E-score
AATACCGC | 0.454
CGACGGAG | 0.339
GCCGCCCA | 0.19
TCGATCGA | -0.148
ATGCCGGA | 0.373
CGCAGAGC | -0.0211
CATCGGGG | 0.313
ATAACCCA | -0.157
AAGACCAT | -0.18
GGTATGTA | 0.18
ATTGTCCG | 0.372
CGCGGCTA | 0.3
AGAACTTA | -0.169
AGGCCGAT | 0.295
AGGAGCTA | -0.0145
AAAGCGGA | 0.352
ACGGCAAG | -0.121
CGGTTGTA | 0.309
CGGTGTAG | 0.323
CCGCGGAC | 0.362
CACCCCCC | -0.14
CAAGATGA | -0.286
AAAAACCC | 0.226
ATTTAGAG | -0.138
AGCATGGC | -0.178

Sequence | PBM E-score
ACCGGGCT | 0.38
AACGTCCG | 0.375
CCTCTAAA | -0.196
CACCAGCG | -0.06
CGTCGGCA | 0.334
TAGAAAAA | -0.116
CTTCGGGA | 0.131
AACGAACC | -0.116
ACGGGCCA | 0.169
GGAGCCAA | 0.00764
AACCGCTC | 0.119
CACACCTC | -0.0997
CAGCAGGA | -0.194
CGTGCCGA | 0.212
GTACTCAA | -0.185
CGGTACCA | 0.39
GCCGATCC | 0.207
GCCCTTAA | 0.191
CGAGTTTC | -0.0887
ATCGGTTG | 0.0401
ACCGGCAG | 0.277
TGGACCCA | -0.218
GGAACTAA | 0.373
CGAAAGAG | -0.0144
CATCCCGC | 0.155

Sequence | PBM E-score
CATCTAGC | -0.12
ATACCGAT | 0.353
TAGCCGGA | 0.279
AACCCCCC | 0.0126
CTCTTGAC | -0.182
CTAAGGCA | -0.101
ACGGAGCC | 0.263
CTAACACA | -0.0526
CACTACCC | -0.179
AAACCCGC | 0.414
CGCCGATC | 0.363
CCCCGCGG | 0.349
AACCGGTC | 0.272
AAAACACC | 0.353
ACAGCACT | -0.196
AAGTCCCG | 0.385
CCCATTAG | -0.361
ACCCCCCG | 0.204
AATATATT | 0.208
AATCCCCC | 0.127
GCACTCAA | -0.0587
ATGGCAAC | -0.184
CTCGGTGA | 0.244
ACGACGGC | 0.146
GACACCGC | 0.454

Sequence | PBM E-score
AGCCCGGG | 0.189
AACCGTTC | 0.128
CTCCCGAG | -0.213
ATGGTTCG | -0.0398
AACCCCAT | 0.156
AACATGGT | -0.217
AAGTCGGT | 0.324
GCACGGGC | 0.2
CGTTTGCA | 0.0334
GGGTGCGA | -0.0506
ACCACCGT | 0.354
CACGCTGG | -0.14
ATCGCCTG | -0.215
CTCGGTGC | 0.148
AACCGACA | 0.181
CGACCCGA | 0.117
CCACCTTC | -0.199
GCCGACGA | 0.308
GAATTCTA | -0.248
CCAAGGTA | -0.11
CACCGGGG | 0.33
ATAAAGCG | 0.236
